In all, about 5,500 compounds went through this assay and about 2,000 (36%) were called active. Inconclusive results (about 18%) are left out. Rule as the data show it: active = normalized growth mostly below about 0.91 (no sharp cut-off); inconclusive = no clear call, values can overlap the other calls; inactive = mostly above about 0.92. The list shows a part of the results.
Test: chemical genetic growth profiling, strain panel (AID 1159580);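 also: tested at 20 µM; growth read once vehicle control cultures reached saturation at 30 °C; 1 = growth at the plate median or of vehicle wells; lower values mean less growth of the strain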
Conditions: S. cerevisiae deletion strains, growth OD

Measured: normalized growth

N#C/C(=N/Nc1ccc(Cl)cc1)C(=O)C1CC1
inactive: locus YDL214C, strain PRR2, hits give low values 0.807 | locus YFR019W, strain FAB1, hits give low values 0.916 | locus YGR052W, strain FMP48, hits give low values 0.666 | locus YHR079C, strain IRE1, hits give low values 0.604 | locus YHR082C, strain KSP1, hits give low values 0.691 | locus YHR205W, strain SCH9, hits give low values 0.711 | locus YJL128C, strain PBS2, hits give low values 0.862 | locus YJL157C, strain FAR1, hits give low values 0.757 | locus YJR066W, strain TOR1 (second series), hits give low values 0.737 | locus YJR066W, strain TOR1, hits give low values 0.643 | locus YKL067W, strain YNK1, hits give low values 0.763 | locus YKL101W, strain HSL1, hits give low values 0.802 | locus YLR133W, strain CKI1, hits give low values 0.811 | locus YML070W, strain DAK1, hits give low values 0.735 | locus YMR205C, strain PFK2 (second series), hits give low values 0.774 | locus YNL020C, strain ARK1, hits give low values 0.805 | locus YOL136C, strain PFK27, hits give low values 0.752 | locus YOR061W, strain CKA2, hits give low values 0.81 | locus YPR106W, strain ISR1, hits give low values 0.92 | locus YPR111W, strain DBF20, hits give low values 0.876 | strain NNK1, hits give low values 0.885
active: locus YAR019C, strain CDC15, hits give low values 0.863 | locus YBL105C, strain PKC1, hits give low values 0.86 | locus YBR135W, strain CKS1, hits give low values 0.854 | locus YBR136W, strain MEC1, hits give low values 0.86 | locus YBR160W, strain CDC28, hits give low values 0.863 | locus YDL017W, strain CDC7, hits give low values 0.865 | locus YDL028C, strain MPS1, hits give low values 0.859 | locus YDL101C, strain DUN1, hits give low values 0.903 | locus YDL108W, strain KIN28, hits give low values 0.86 | locus YDL132W, strain cdc53, hits give low values 0.847 | locus YDR052C, strain DBF4, hits give low values 0.862 | locus YDR054C, strain cdc34, hits give low values 0.848 | locus YDR226W, strain ADK1, hits give low values 0.855 | locus YDR477W, strain SNF1, hits give low values 0.674 | locus YER123W, strain YCK3, hits give low values 0.492 | locus YER133W, strain GLC7, hits give low values 0.626 | locus YFL009W, strain cdc4, hits give low values 0.844 | locus YFL029C, strain CAK1, hits give low values 0.853 | locus YFR003C, strain YPI1, hits give low values 0.857 | locus YFR028C, strain CDC14, hits give low values 0.854 | locus YGR040W, strain KSS1, hits give low values 0.665 | locus YGR092W, strain DBF2, hits give low values 0.332 | locus YHR030C, strain SLT2, hits give low values 0.416 | locus YIL147C, strain SLN1, hits give low values 0.865 | locus YJL095W, strain BCK1, hits give low values 0.416 | locus YJR016C, strain ILV3, hits give low values 0.854 | locus YKL048C, strain ELM1, hits give low values 0.793 | locus YKL193C, strain SDS22, hits give low values 0.851 | locus YKL203C, strain TOR2, hits give low values 0.706 | locus YLR113W, strain HOG1, hits give low values 0.567 | locus YLR403W, strain SFP1, hits give low values 0.646 | locus YMR001C, strain CDC5, hits give low values 0.855 | locus YMR277W, strain FCP1, hits give low values 0.847 | locus YNL006W, strain LST8, hits give low values 0.856 | locus YNL161W, strain CBK1, hits give low values 0.86 | locus YNL183C, strain NPR1, hits give low values 0.551 | locus YNL207W, strain RIO2, hits give low values 0.842 | locus YNL222W, strain SSU72, hits give low values 0.848 | locus YNL307C, strain MCK1 (second series), hits give low values 0.641 | locus YOL078W, strain AVO1, hits give low values 0.846 | locus YOR119C, strain RIO1, hits give low values 0.667 | locus YOR231W, strain MKK1, hits give low values 0.576 | locus YOR329C, strain SCD5, hits give low values 0.86 | locus YPL031C, strain PHO85, hits give low values 0.592 | locus YPL153C, strain RAD53, hits give low values 0.595 | locus YPL204W, strain HRR25, hits give low values 0.554 | locus YPL209C, strain IPL1, hits give low values 0.853 | locus YPL256C, strain CLN2, hits give low values 0.65 | locus YPR025C, strain CCL1, hits give low values 0.856 | strain TSCII, hits give low values 0.85

Source: PubChem BioAssay AID1159580 (chemical genetic matrix, 2015)
